# Among all 320,000 compounds or so, about 22,000 (6.9%) were called active. Where a call stands in place of a potency, no number is given. Another 27% or so got no clear call; they are omitted. The sample as a whole holds a higher share of actives than the screen did. Values without a mark were called inactive. Calls follow the shape of the dose curve; as a rule, active = well fitted inhibition curve with a large enough effect; inconclusive = small, poorly fitted or top-dose-only effect, or another doubt; inactive = no such curve, though single readings can be large or run the other way.
# Assay: Primary qHTS for delayed death inhibitors of the malarial parasite plastid, 96 hour incubation
# Details: P. falciparum luciferase reporter growth; series mostly up to 28.7 µM
# From the text: The goal of this screen is to discover new antimalarial compounds that act by inhibiting the development of the apicoplast in the malarial parasite Plasmodium falciparum. The biochemical processes that make this organelle essential for erythrocytic stage parasites are not well understood. However, antibiotics such as azithromycin and tetracycline, which target the apicoplast translational machinery, have a potent antimalarial effect.
# We have developed a cell-based assay that measures parasite growth based on the expression of an integrated copy of a firefly luciferase reporter. To detect small molecules that cause this "delayed death" phenotype, erythrocytes infected with the luciferase-expressing parasites were incubated with compounds for either one or two generations, corresponding to 48 and 96 hours, respectively. Compounds that inhibit parasite growth in the second generation, but not the first, should be enriched in antimalarials that target the apicoplast. Growth inhibition is detected by a decrease in luciferase activity.
# Assay Provider: David Fidock and Eric Ekland, Columbia University
# Keywords: NIH Roadmap, MLPCN, MLI, MLSMR, qHTS, NCGC, qHTS, malaria, luciferase, viability
# Four microliters of infected erythrocytes (2% hematocrit, 0.05% parasitemia final concentration) in culture medium were dispensed and the plates incubated for 96 hours at 37 C in 5% CO2. Two microliters of luciferase detection reagent was added and luminescence was detected by a ViewLux (PerkinElmer) reader.
# Potency is read from the fitted curve at half-maximal effect.
Structure (SMILES),Potency,"activity change, negative = inhibition"
COc1ccccc1OCC(=O)Nc1ccccc1C(=O)NC1CC1,inactive,
CC(=O)Nc1ccc(NC(=O)C(C)OC(=O)C2CC(=O)N(CCc3ccccc3)C2)cc1 (centres undefined),inactive,
Cc1ccc(NC(=O)CSc2nnc(COc3ccccc3C)o2)cc1,inactive,
Cn1cnc2c1c(=O)n(Cc1c(Cl)cccc1Cl)c(=O)n2C,inactive,
COc1ccc(NC(=O)CSCc2ccc([N+](=O)[O-])cc2)cc1OC,inactive,
CCC1CCCCN1C(=O)CSc1nc2c(c(=O)n1C)SC(C)C2 (centres undefined),1.47 µM (active),
CC(C)(C)c1ccc(CN2C(=O)CN=C(c3ccccc3)c3ccccc32)cc1,1.31 µM (active),
CCOC(=O)c1ccccc1CN1C(=O)c2ccccc2S1(=O)=O,inactive,
O=C(CSCC(=O)Nc1cccc([N+](=O)[O-])c1)Nc1ccccc1,inactive,
O=C(c1cccnc1NCc1ccccc1)N1CCOCC1,inactive,
C/C(=N\OCC(=O)O)c1ccc(Cl)cc1,inactive,
Cc1nn(-c2ccccc2)c(C)c1NC(=O)COC(=O)c1cc(Cl)ccc1O,inactive,
Cc1ccc(Nc2nc(-c3sc(NC(=O)c4ccccc4)nc3C)cs2)cc1,13.1 µM (active),
O=C(Nc1ccnn1C1CCN(C/C=C/c2ccc(F)cc2)CC1)C1CCCC1,inactive,
COc1ccnc2c1c(=O)n(Cc1cccc(F)c1)c(=O)n2C,inactive,
COc1ccc(/C=C(\NC(=O)c2ccccc2)C(=O)NCCN2CCOCC2)cc1OC,inactive,
COc1cccc(N2CC(C(=O)NCc3n[nH]c(=O)c4ccccc34)CC2=O)c1 (centres undefined),inactive,
Cc1cc(F)ccc1N1CCC(N2CCN(C)C(CCO)C2)CC1 (centres undefined),inactive,
NC(=O)c1cc(-c2cccnc2)nc2ccc(Br)cc12,inactive,
Cc1cc(C)c2c(=O)[nH]c(SCC(=O)Nc3ccc(Br)cc3)nc2n1,inactive,
CSc1nc(-c2ccco2)nn1C(=O)c1ccccc1Cl,inactive,
CN(C(=O)CN1C(=O)NC(C)(CCc2ccccc2)C1=O)c1ccccc1 (centres undefined),inactive,
CCNC(=O)N1CCN(S(=O)(=O)c2ccc3c(c2)OCCCO3)CC1,inactive,
O=C(NCc1cccnc1)c1cc(S(=O)(=O)N2CCOCC2)c(Cl)cc1Cl,inactive,
CCN(CCn1cccn1)C(=O)CC1C(=O)NCCN1Cc1cccc(OC)c1OC (centres undefined),inactive,
CC(C)c1c(C(=O)N/N=C/c2ccc(-c3ccccc3)cc2)nnn1-c1nonc1N,inactive,

Structure (SMILES),Potency,"activity change, negative = inhibition"
COc1ccc2[nH]cc(CCN3C(=O)c4ccc(C(=O)O)cc4C3=O)c2c1,inactive,
O=c1c2ccccc2cnn1Cc1n[nH]c(=S)n1-c1ccccc1F,inactive,
c1ccc(-c2cc(-c3ccccc3)[nH]n2)cc1,inactive,
CCOC(=O)C1=C(C)NC2=C(C(=O)CC(C)(C)C2)C1c1ccsc1 (centres undefined),7.38 µM (active),
COc1ccc(N(CC(=O)Nc2ccc(C)cc2C)S(=O)(=O)c2ccccc2[N+](=O)[O-])c(OC)c1,inactive,
Cc1ccc2nc(SCC(=O)Nc3cccc4ccccc34)nc(=O)n2c1,inactive,
COc1cccc(CN(C)CC(O)COC(c2ccccc2)c2ccccc2C)c1 (centres undefined),5.86 µM (active),
Cn1c(=NC(=O)CSCC(=O)N2CCOCC2)sc2ccccc21,inactive,
COc1cccc(C(=O)Nc2nnc(S(=O)(=O)N3CCCCC3)s2)c1,inactive,
CCOC(=O)N1CCN(C(=O)Cc2ccc(-n3c(=S)[nH]c4ccccc4c3=O)cc2)CC1,13.1 µM (active),
NC(=O)C1CCN(C(=O)c2ccc(F)c(S(=O)(=O)N3CCOCC3)c2)CC1,inactive,
CCn1nc(C)c(/C=N/NC(=O)Cc2ccc(Cl)cc2)c1C,inactive,
COc1ccc2c3c(c(=O)oc2c1)C1O[C@](CCCCN2C(=O)c4ccccc4C2=O)(Cc2c1ccc1ccccc21)O3,,49.1% [at 5.75 µM]
N#Cc1ccc(-c2nc3cc(C#N)c(C#N)cc3nc2-c2ccccc2)cc1C#N,5.22 µM (active),
O=C(O)c1cccc(S(=O)(=O)N2CC=C(c3ccccc3)CC2)c1,inactive,
CCCCOC(=O)CCCc1ccc([N+](=O)[O-])cc1[N+](=O)[O-],inactive,
COc1ccc2[nH]c3ccc(OC)cc3c2c1,inactive,
Cc1cccc(CC(=O)Nc2c3c(nn2-c2cccc(Cl)c2)CS(=O)C3)c1 (centres undefined),inactive,
C[C@@H](NC(=O)OC(C)(C)C)c1nnc(S(=O)(=O)Cc2ccccc2)o1,inactive,
CNC(=O)C1CC(=O)N(Cc2ccc3c(c2)OCO3)C(=Nc2ccc(F)cc2)S1 (centres undefined),6.57 µM (active),
COc1ccc(CNC(=O)COc2ccccc2C(=O)c2cnn(-c3ccccc3)c2)cc1OC,inactive,
O=C(NC1CC1)c1ccc2c(c1)NC(=O)c1ccccc1S2,8.28 µM (active),
Cc1occc1-c1nnc(SCC(=O)NC2CCCCC2)o1,inactive,
COc1ccc(Cl)cc1NC(=O)COc1ccc2c(c1)OCO2,inactive,
O=C(Nc1ccncc1)c1ccc([N+](=O)[O-])cc1Cl,inactive,
COC(=O)c1ccc(CNC(=O)C2CCC(=O)N(Cc3ccccn3)C2)cc1 (centres undefined),inactive,

Structure (SMILES),Potency,"activity change, negative = inhibition"
CCCc1c(C(=O)O)cnn1-c1ccc(Cl)cc1,inactive,
COc1cc(C(=S)NC2CCCCC2)ccc1O,4.15 µM (active),
CCOC(=O)C1CCc2nc3ccccc3c(=O)n21 (centres undefined),inactive,
O=C1CCC(C(=O)N2CCC(O)(c3ccccc3)CC2)CN1CCc1ccccc1 (centres undefined),inactive,
O=C(O)Cc1sc(-c2ccc(C(=O)O)cc2)nc1-c1ccccc1,inactive,
COc1cccc(/C=N/Nc2ncc(C(F)(F)F)cc2Cl)c1O,inactive,
Cc1nn2c(=O)cc(COC(=O)c3ccc(NC(=O)C(C)(C)C)cc3)nc2s1,inactive,
NC(=O)N1CCCC1C(=O)Nc1ccc(Cl)c(Cl)c1 (centres undefined),inactive,
Cc1nc(C(=O)Nc2ccc(Cl)cc2)sc1C1(C)CC(c2ccccc2)=NO1 (centres undefined),inactive,
CCN(CC)CCn1c2c(c(SCC(=O)Nc3nc4ccccc4s3)nc1=O)CCCC2,11.7 µM (active),
CCNC(=O)c1cccc(NC(=O)C2CC(=O)N(CCc3ccccc3)C2)c1 (centres undefined),inactive,
COC(=O)CC1=NN(c2nc(C)cc(C)n2)C(=O)C1,inactive,
COc1ccccc1CNS(=O)(=O)c1ccc(C)cc1,inactive,
CCN(CC)c1ccc(/C=N/NC(=O)CNC(=O)c2cccs2)cc1,inactive,
COc1ccccc1CNC(=O)Cn1cc2c(n1)CCCC2,inactive,
CC(C)c1ccc(S(=O)(=O)N2CCC3(CC2)OCCO3)cc1,inactive,
CCn1cc(C(=O)OCC(=O)Nc2cccc(C)c2)c(=O)c2ccc(C)nc21,inactive,
CCc1nn(CCCC(=O)Nc2ccc(C)cc2C)c(=O)c2cc3occc3n12,inactive,
Cc1ccc(NC(=O)CCCNC(=O)c2ccc(Cl)cc2)cc1S(=O)(=O)N1CCCCC1,inactive,
O=C(O)CCn1c(O)c(C=C2N=c3ccccc3=N2)sc1=S,4.65 µM (active),
CN(Cc1cccs1)C(=O)CN1C(=O)c2ccccc2S1(=O)=O,inactive,
O=C(Cc1ccccc1)Nc1cccc(NC(=O)c2ccccc2)c1,inactive,
COc1cccc(CNS(=O)(=O)c2ccc3c(c2)CC(C)N3C(=O)C2CCC2)c1 (centres undefined),inactive,
CCCn1c(CCNc2nc(-c3ccc(OC)cc3)cs2)nc2ccccc21,11.7 µM (active),
CC(=O)NC(CC(=O)Nc1cccc(S(=O)(=O)N2CCCC2)c1)c1ccccc1 (centres undefined),inactive,
CCCCNC(=O)C1(O)c2ccccc2NC(=O)N1c1ccc(Cl)cc1 (centres undefined),inactive,

Structure (SMILES),Potency,"activity change, negative = inhibition"
CCOC(=O)c1ccccc1NC(=O)COC(=O)C(Cc1c[nH]c2ccccc12)NC(C)=O (centres undefined),inactive,
COc1ccc(S(=O)(=O)N(CC(=O)N/N=C/c2ccc(C(=O)O)cc2)Cc2ccccc2)cc1OC,inactive,
CCN1C(=S)N[C@@H](c2cccc(C(F)(F)F)c2)C(C(=O)OC)=C1C,inactive,
Cc1nn(-c2ccccc2)c2c1C(c1ccc(F)cc1)C(C#N)=C(N)O2 (centres undefined),inactive,
COC(=O)c1cccc(N(C(=O)CNC(=O)c2cccs2)C(C(=O)NCC2CCCO2)c2ccc(OC)c(OC)c2)c1 (centres undefined),inactive,
CCn1c(CC(=O)Nc2ccccc2)nnc1SCC(=O)N1CCOCC1,inactive,
CC(C)(CNCC(O)c1ccccc1)N1CCOCC1 (centres undefined),5.86 µM (active),
COc1ccc(C)cc1N(CC(=O)NC(C)c1ccccc1)S(C)(=O)=O (centres undefined),inactive,
COc1cc(C(=S)N2CCOCC2)ccc1O,inactive,
Cc1ccccc1CSCC(=O)NC(=O)NC(C)(C)C,10.4 µM (active),
COc1cc(Cn2c(N)c(C(=O)NCc3ccco3)c3nc4ccccc4nc32)cc(OC)c1OC,1.65 µM (active),
C/C(=N\N=C(N)N)c1ccc(Cl)cc1,4.15 µM (active),
Nc1ccc2nn(-c3ccc(Cl)cc3)nc2c1,inactive,
O=C(CSc1nc(=O)n2ccccc2n1)Nc1ccc2c(c1)OCCO2,inactive,
O=C(NCCc1ccc(Cl)cc1)C1CCCN1C(=O)NCc1ccccc1 (centres undefined),inactive,
Cc1ccc(S(=O)(=O)c2nc(NCCCn3ccnc3)sc2Cl)cc1,6.57 µM (active),
CCOCCCNC(=O)c1cc2c(=O)n3ccccc3nc2s1,10.4 µM (active),
CCOC(=O)C1(CCOC)CCN(Cc2cc3ccccc3s2)CC1,inactive,
COCCn1c(CN2CCC(Cc3ccccc3)CC2)nc2c1c(=O)n(C)c(=O)n2C,5.22 µM (active),
Oc1ccc2ccccc2c1N=Nc1nccs1,9.28 µM (active),
Cc1ccc(CNC(=O)c2cccc3c2C(=O)c2ccc(N4CCC(C)CC4)cc2S3(=O)=O)cc1,inactive,
CCOC(=O)CCc1c(C)c2ccc(OCc3nn[nH]n3)c(C)c2oc1=O,inactive,
Cc1ccc(S(=O)(=O)N2CCC3(CC2)OCCO3)c(C)c1,inactive,
Oc1ccccc1-c1cc(-c2ccc(Cl)cc2)n[nH]1,inactive,
CC(C)c1nc2cc(C(=O)NC(C)c3cnn(C)c3)ccc2o1 (centres undefined),inactive,
COC(=O)COc1ccc(S(=O)(=O)N2CCOCC2)cc1,inactive,

# — PubChem BioAssay AID504834 (National Center for Advancing Translational Sciences (NCATS), 2011)
